The values below come from ChEMBL document CHEMBL1157539, “Thousands of chemical starting points for antimalarial lead identification” (Nature, 2010).

Type in all cases: functional
Assay [1] concerns Plasmodium falciparum. The assay can be described thus: GSK_TCMDC: Inhibition of Plasmodium falciparum 3D7 in whole red blood cells, using parasite LDH activity as an index of growth. Test compounds present at 2uM.
Assay [2] relates to Plasmodium falciparum. The assay can be described thus: GSK_TCMDC: Inhibition of Plasmodium falciparum Dd2 in whole red blood cells, using parasite LDH activity as an index of growth. Test compounds present at 2uM.
The subject of the next assay is HepG2. As to the kind of experiment: GSK_TCMDC: Percent inhibition of human HepG2 cell line. Test compounds present at 10uM.

As to `Fc1ccc2[nH]c(-c3cccc(-c4cccc(CN5CCN(c6ccncc6)CC5)c4)c3)nc2c1.O=C(O)C(F)(F)F`, the results for the Inhibition in the assay with Plasmodium falciparum [1], in the assay on Plasmodium falciparum [2] and with HepG2 were 100%, 99% and 71%, respectively.

On to `CN(C)c1cc(NC(=O)Nc2ccccc2)c2ccccc2n1`, for which the Inhibition (usually the drop in the measured response relative to a control, in per cent) in the assay with Plasmodium falciparum [1] came out at 100%; in the assay on Plasmodium falciparum [2] it was 98%; with HepG2 it was 11%.

For the compound `O=C(O)C(F)(F)F.O=C1CCCN1CCCNCc1cccc(-c2ccc(-c3nc4ccccc4[nH]3)s2)c1`, the values for the Inhibition with Plasmodium falciparum [1], in the assay on Plasmodium falciparum [2] and with HepG2 were 97%, 0% and 0%, respectively.

Take `O=C1C(=Cc2c(O)ccc3ccccc23)SC(=NCc2ccccc2)N1Cc1ccccc1`: the results for the Inhibition in the assay on Plasmodium falciparum [1], in the assay on Plasmodium falciparum [2] and with HepG2 were 98%, 98% and 0%, respectively.

For the compound `CCNc1cc(C(=O)N[C@@H](Cc2ccccc2Cl)[C@H](O)CNC(C)CCCC(C)C)cc(N2CCCCS2(=O)=O)c1.Cl` (some centres undefined), the Inhibition is listed as 97% with Plasmodium falciparum [1], 62% in the assay on Plasmodium falciparum [2] and 12% in the assay with HepG2.

As to `C#CCOc1ccccc1CN1CCC(N2CCc3cc(NC(=O)c4cc(C)on4)ccc32)C1` (centres undefined), the Inhibition came to 95% in the assay with Plasmodium falciparum [1], 94% with Plasmodium falciparum [2] and 16% in the assay with HepG2.

Consider `Cc1ccc(F)cc1S(=O)(=O)Nc1cccc(CCN2CCC(N3CCCCC3)CC2)c1`, for which the Inhibition in the assay on Plasmodium falciparum [1] is on record as 96%; with Plasmodium falciparum [2], 9%; with HepG2 it was 15%.

Turning to `Cc1nn(-c2ccccc2)nc1C(=O)NC1CCN(CCNC(=O)c2ccc(Cl)c(Cl)c2)CC1.O=C(O)C(F)(F)F`, the Inhibition in the assay with Plasmodium falciparum [1] is 89%; with Plasmodium falciparum [2] it was 5%; with HepG2 it was 15%.

As for `Br.COc1cccc(OC)c1OCCCON1C(=N)N=C(N)NC1(C)C`, the values for the Inhibition in the assay on Plasmodium falciparum [1], in the assay on Plasmodium falciparum [2] and in the assay with HepG2 were 95%, 96% and 53%, respectively.

With `O=S(=O)(c1c(Cl)cc(Cl)cc1Cl)N1CCCCC(c2ccc(F)c(F)c2)=N1`, the values for the Inhibition in the assay with Plasmodium falciparum [1], in the assay with Plasmodium falciparum [2] and in the assay with HepG2 were 87%, 65% and 5%, respectively.

As to `CCOc1ccc(N2C(N)=NC(N)=NC2(C)C)cc1.Cl`, the Inhibition was 95% with Plasmodium falciparum [1], 0% with Plasmodium falciparum [2] and 10% in the assay with HepG2.

As to `COc1ccccc1CCNc1nc(C)cc(N[C@@H](Cc2ccccc2)C(=O)NCCOc2ccccc2)n1.O=C(O)C(F)(F)F`, the Inhibition is 100% in the assay with Plasmodium falciparum [1], 76% in the assay with Plasmodium falciparum [2] and 20% in the assay on HepG2.

Turning to `Cl.ON=C1c2cc(OCCN3CCCCC3)c(Cl)cc2-c2cc(Cl)c(OCCN3CCCCC3)cc21`, the Inhibition stood at 97% in the assay with Plasmodium falciparum [1], 98% in the assay with Plasmodium falciparum [2] and 99% with HepG2.

With `COc1ccc(-c2cccc(NC(=O)c3ccc(Cl)cc3)c2)cc1CNC(C)C.O=C(O)C(F)(F)F`, the Inhibition in the assay on Plasmodium falciparum [1] is given as 100%; with Plasmodium falciparum [2], 44%; with HepG2, 53%.

Regarding `Cl.N=C1N=C(N)NCN1OCc1ccc(Cl)c(Cl)c1`, the values for the Inhibition in the assay on Plasmodium falciparum [1], with Plasmodium falciparum [2] and in the assay on HepG2 were 95%, 4% and 14%, respectively.

For `Cc1[nH]c(C)c([N+](=O)[O-])c(=O)c1-c1ccc(Oc2ccc(OC(F)(F)F)cc2)cc1`, the Inhibition was 97% with Plasmodium falciparum [1], 97% in the assay with Plasmodium falciparum [2] and 0% in the assay with HepG2.

As to `CN(C)c1cc(NC(=O)Nc2ccc(SC(F)(F)F)cc2)c2ccccc2n1`, the figures for the Inhibition with Plasmodium falciparum [1], in the assay with Plasmodium falciparum [2] and in the assay with HepG2 were 100%, 100% and 22%, respectively.

As to `O=C(Cc1c[nH]cn1)Nc1cccc(-c2cccc(-c3nc4cc(C(F)(F)F)ccc4[nH]3)c2)c1`, the Inhibition with Plasmodium falciparum [1] stood at 100%; in the assay on Plasmodium falciparum [2], 100%; with HepG2 it was 35%.

`CCN(CC)CCNC(=O)c1ccc(NC(=O)c2cc(-c3ccncc3)nc3ccccc23)cc1`: the Inhibition with Plasmodium falciparum [1] worked out at 97%; with Plasmodium falciparum [2], 2%; in the assay with HepG2, 1%.

As for `COc1cc(Nc2ccnc3cc(-c4ccccn4)ccc23)cc(OC)c1OC.Cl`, the Inhibition with Plasmodium falciparum [1] was found to be 91%; in the assay on Plasmodium falciparum [2], 0%; in the assay with HepG2, 0%.

Regarding `CCn1c(Sc2ccc([N+](=O)[O-])c(C#N)c2)nnc1-c1ccc(Cl)cc1`, the Inhibition with Plasmodium falciparum [1] is given as 93%; in the assay on Plasmodium falciparum [2], 7%; in the assay with HepG2, 2%.

Turning to `FC(F)(F)c1ccc2[nH]c(-c3ccc(-c4ccc(CNCCN5CCNCC5)cc4)s3)nc2c1.O=C(O)C(F)(F)F`, the Inhibition was found to be 94% in the assay on Plasmodium falciparum [1], 79% in the assay with Plasmodium falciparum [2] and 17% in the assay with HepG2.

As for `O=C(Cc1cccc(Cl)c1)Nc1cccc(-c2c[nH]c3nc(Nc4cccc(OCc5ccccc5)c4)ncc23)c1.O=C(O)C(F)(F)F`, the Inhibition stood at 100% with Plasmodium falciparum [1], 56% in the assay with Plasmodium falciparum [2] and 0% with HepG2.

Consider `Br.Oc1ccc(CCNCCCCCCNCCc2ccc(-c3ccccc3)cc2)cc1O`, for which the Inhibition is on record as 100% with Plasmodium falciparum [1], 8% in the assay on Plasmodium falciparum [2] and 72% with HepG2.

Consider `O=C(CN1CCN(C(C(=O)Nc2cc(C(F)(F)F)ccc2Cl)c2ccccc2)CC1)NC1CC1` (centres undefined), for which the Inhibition in the assay on Plasmodium falciparum [1] is listed as 95%; in the assay with Plasmodium falciparum [2] it was 93%; in the assay with HepG2, 0%.

`Cc1noc(C)c1-c1cccc(CNCc2cccc(-c3ccc(-c4nc5ccccc5[nH]4)cc3)c2)c1.O=C(O)C(F)(F)F`: the Inhibition in the assay with Plasmodium falciparum [1] was determined as 100%; in the assay on Plasmodium falciparum [2], 76%; in the assay on HepG2, 27%.

In the case of `COc1ccc(-c2cccc(NC(=O)c3cccc(C#N)c3)c2)cc1CN(C)CCO.O=C(O)C(F)(F)F`, the Inhibition in the assay with Plasmodium falciparum [1] is reported as 96%; with Plasmodium falciparum [2], 30%; with HepG2, 28%.

Turning to `COc1ccc(C=NNc2cc(C)nc3ccc(OC)cc23)c(OC)c1`, the Inhibition amounted to 100% in the assay with Plasmodium falciparum [1], 95% with Plasmodium falciparum [2] and 23% with HepG2.
